Bioassay records from PubChem BioAssay.
IDE exosite inh: displaces the probe from the exo-site of human IDE | P14735 | purified IDE, FL-6b probe fluorescence polarization; stronger effect = lower value | z-score at 20 µM | actives 6.3% (n = 17,000);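 active = z-score of -3 or lower, meaning strong loss of probe binding signal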;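 note: His-tagged human IDE residues 42-1019 made in E. coli with 30 nM FL-6b probe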
Target sequence (P14735 42-1019 limits assumed): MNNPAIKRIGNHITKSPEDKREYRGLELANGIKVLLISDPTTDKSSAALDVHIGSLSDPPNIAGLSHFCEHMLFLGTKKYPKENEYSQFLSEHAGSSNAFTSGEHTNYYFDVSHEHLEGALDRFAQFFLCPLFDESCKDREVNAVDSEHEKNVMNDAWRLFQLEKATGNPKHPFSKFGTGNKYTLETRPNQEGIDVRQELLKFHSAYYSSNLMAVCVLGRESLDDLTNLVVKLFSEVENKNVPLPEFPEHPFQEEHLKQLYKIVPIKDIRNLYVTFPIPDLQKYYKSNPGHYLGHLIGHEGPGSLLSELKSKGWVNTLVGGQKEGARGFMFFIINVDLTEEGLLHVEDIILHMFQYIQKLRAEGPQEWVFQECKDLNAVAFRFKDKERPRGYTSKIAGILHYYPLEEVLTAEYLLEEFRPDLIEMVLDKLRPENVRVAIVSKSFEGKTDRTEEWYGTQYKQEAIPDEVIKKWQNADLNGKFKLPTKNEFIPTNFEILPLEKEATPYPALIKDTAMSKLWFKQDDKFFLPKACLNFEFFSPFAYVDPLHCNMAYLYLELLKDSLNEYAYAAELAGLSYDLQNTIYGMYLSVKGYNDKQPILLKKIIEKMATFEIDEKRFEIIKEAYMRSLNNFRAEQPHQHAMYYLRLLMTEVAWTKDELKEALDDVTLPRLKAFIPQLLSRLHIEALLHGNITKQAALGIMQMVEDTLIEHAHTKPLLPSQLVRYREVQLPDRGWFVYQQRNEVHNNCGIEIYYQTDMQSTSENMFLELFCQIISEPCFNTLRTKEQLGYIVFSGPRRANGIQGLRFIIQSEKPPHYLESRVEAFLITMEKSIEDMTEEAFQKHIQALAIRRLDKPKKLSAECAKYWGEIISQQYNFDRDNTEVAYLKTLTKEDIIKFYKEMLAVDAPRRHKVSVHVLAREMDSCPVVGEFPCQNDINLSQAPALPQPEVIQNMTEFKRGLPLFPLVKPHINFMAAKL
Numbers without * were called inactive. The sample as a whole holds a higher share of hits than the screen did.

For COc1cccc(CN2CCCCN3[C@H](C2)[C@H](c2ccc(-c4cccnc4)cc2)[C@@H]3CO)c1 the results were IDE exosite inh -0.96.
Screening O=C(NCC[C@@H]1CC[C@H](NS(=O)(=O)c2ccc(F)cc2)[C@@H](CO)O1)c1ccc2c(c1)OCO2 returned IDE exosite inh 1.7.
Screening Cc1ccccc1-c1ccc([C@H]2[C@@H](CO)N3CCCCN(CC4CC4)C[C@H]23)cc1 returned IDE exosite inh -11*.
COc1ccc(S(=O)(=O)N2C[C@H](O)COC[C@@H]3O[C@H](CC(=O)N[C@@H]4CCN(Cc5ccccc5)C4)CC[C@H]32)cc1 was read as IDE exosite inh 0.32.
`CCc1nc(N2[C@H](C#N)[C@H](c3ccccc3-c3ccccc3F)[C@@H]2CO)sc1C` gave IDE exosite inh 0.46.
`CCCC#Cc1ccc([C@H]2[C@@H](CO)N3C(=O)CN(C(=O)Nc4cc(F)ccc4F)C[C@@H]23)cc1` gave IDE exosite inh 3.7.
`Cc1cccc(-c2ccc([C@H]3[C@@H](CO)N4CCCCN(S(=O)(=O)c5ccccc5C)C[C@H]34)cc2)c1` gave IDE exosite inh -0.56.
CS(=O)(=O)N1CCCCN2[C@H](C1)[C@H](c1ccc(C3=CCCC3)cc1)[C@@H]2CO was read as IDE exosite inh 3.
`CCCC#Cc1ccc([C@@H]2[C@@H](CO)N3CCCCN(Cc4cncnc4)C[C@H]23)cc1` gave IDE exosite inh 3.7.
Screening COCC(=O)N(C[C@H]1N[C@H](CO)[C@@H]1c1ccc(-c2ccccc2)cc1)C(C)C returned IDE exosite inh 1.2.
O=C(C1CCOCC1)N1CC(=O)N2[C@H](CO)[C@H](c3ccc(C#Cc4cccc(F)c4)cc3)[C@@H]2C1 was read as IDE exosite inh -8.2*.
For Cc1cccc(-c2ccc([C@@H]3[C@H]4CN(C(=O)c5cccnc5)CCCCN4[C@H]3CO)cc2)c1 the results were IDE exosite inh -15*.
Screening O=C(c1ccccc1F)N1CC(=O)N2[C@H](CO)[C@@H](c3ccc(C#Cc4ccc(F)cc4)cc3)[C@@H]2C1 returned IDE exosite inh 1.4.
For COCC#Cc1ccc([C@@H]2[C@H](CO)N3CCCCN(S(=O)(=O)c4ccccc4C)C[C@@H]23)cc1 the results were IDE exosite inh -3.1*.
Screening COc1ccc(NC(=O)N2CC(=O)N3[C@H](C2)[C@@H](c2ccc(C#CCC4CCCC4)cc2)[C@@H]3CO)cc1 returned IDE exosite inh 1.3.
For COc1ccc(S(=O)(=O)N(C)C[C@@H]2Oc3ccc(NC(=O)Nc4ccc(C(F)(F)F)cc4)cc3C(=O)N([C@H](C)CO)C[C@H]2C)cc1 the results were IDE exosite inh 0.16.
`CC(=O)N1[C@H](C(=O)NCc2ccccc2Cl)[C@@H](CO)[C@@H]2Cn3c(ccc(-c4cncnc4)c3=O)[C@@H]21` gave IDE exosite inh 0.0021.
O=C(N[C@H]1CC[C@H](CCn2cc(-c3ccccc3F)nn2)O[C@H]1CO)c1ccc2c(c1)OCO2 was read as IDE exosite inh 2.9.
`CN(C)CC#Cc1ccc([C@@H]2[C@H]3CN(C(=O)CN(C)C)CCCCN3[C@H]2CO)cc1` gave IDE exosite inh 1.7.
C/C=C/c1ccc([C@H]2[C@H]3CN(C(=O)Cc4cccnc4)CC(=O)N3[C@H]2CO)cc1 was read as IDE exosite inh -0.49.
`CO[C@@H]1CN(C)C(=O)c2cc(NS(=O)(=O)c3cccc(Cl)c3)ccc2OC[C@@H](C)NC[C@H]1C` gave IDE exosite inh -0.92.
O=C(Nc1ccccc1)N1CCCCN2[C@H](CO)[C@@H](c3ccc(C#Cc4ccccc4)cc3)[C@@H]2C1 was read as IDE exosite inh -0.7.
`O=C(CC1CC1)N1CC(=O)N2[C@H](C1)[C@@H](c1ccc(C#Cc3ccc(F)cc3)cc1)[C@@H]2CO` gave IDE exosite inh 0.15.
COc1cccc(-c2ccc([C@@H]3[C@@H](C#N)N(C(=O)Cc4ccccc4)[C@H]3CO)cc2)c1 was read as IDE exosite inh 3.
`CC(C)NC(=O)N1CCCCN2[C@H](CO)[C@@H](c3ccc(C#Cc4ccccc4F)cc3)[C@H]2C1` gave IDE exosite inh -10*.
Cc1cccc(-c2ccc([C@@H]3[C@H](CO)N4CCCCN(S(=O)(=O)c5cn(C)cn5)C[C@@H]34)cc2)c1 was read as IDE exosite inh -20*.
For CCS(=O)(=O)N1CCCCN2[C@H](CO)[C@@H](c3ccc(C#Cc4ccccn4)cc3)[C@@H]2C1 the results were IDE exosite inh -0.47.
Screening OC[C@@H]1[C@H](c2ccc(C#CC3CCCC3)cc2)[C@H]2CN(CCC(F)(F)F)CCCCN12 returned IDE exosite inh 2.5.
OC[C@@H]1[C@@H](c2ccc(-c3ccccc3)cc2)[C@@H]2CN(Cc3ccccn3)CCCCN12 was read as IDE exosite inh -2.9.
Screening CC(C)(O)C#Cc1ccc([C@H]2[C@H](CO)N3CCCCN(C(=O)c4cccnc4)C[C@@H]23)cc1 returned IDE exosite inh 3.7.
N#Cc1ccc(-c2ccc([C@H]3[C@@H](CO)N4C(=O)CNC[C@H]34)cc2)cc1 was read as IDE exosite inh 0.54.
For CC(C)CC#Cc1ccc([C@@H]2[C@@H](CO)N3C(=O)CN(S(C)(=O)=O)C[C@@H]23)cc1 the results were IDE exosite inh 4.1.
For CCN(C[C@H]1N[C@H](CO)[C@@H]1c1ccc(-c2cccc(F)c2)cc1)C(=O)COC the results were IDE exosite inh -0.19.
Screening N#C[C@H]1[C@@H](c2ccc(-c3ccncc3)cc2)[C@@H](CO)N1C(=O)Cc1ccccc1 returned IDE exosite inh 1.1.
Screening OC[C@@H]1[C@H](c2ccc(C#Cc3ccccc3)cc2)[C@H]2CN(CC3CCOCC3)CCCCN12 returned IDE exosite inh -4.4*.
`N#C[C@@H]1N[C@@H](CO)[C@H]1c1ccc(-c2cccc(F)c2)cc1` gave IDE exosite inh -0.71.
OC[C@H]1[C@H](c2ccc(C#Cc3ccccc3)cc2)[C@@H]2CN(CC3CCOCC3)CCCCN12 was read as IDE exosite inh -3.6*.
O=C(Nc1ccccc1F)N1CC(=O)N2[C@H](CO)[C@H](c3ccc(-c4ccccc4)cc3)[C@@H]2C1 was read as IDE exosite inh -0.51.
Screening COc1cccc(NC(=O)N2CC(=O)N3[C@H](C2)[C@H](c2ccc(C4=CCCC4)cc2)[C@@H]3CO)c1 returned IDE exosite inh 3.5.
O=C(CN1CCOCC1)N1CCCCN2[C@H](C1)[C@H](c1ccc(/C=C/c3ccccc3)cc1)[C@@H]2CO was read as IDE exosite inh -8.2*.
`Cc1ccccc1-c1ccc([C@@H]2[C@H]3CN(S(=O)(=O)c4cn(C)cn4)CCCCN3[C@H]2CO)cc1` gave IDE exosite inh -19*.
Screening CN1CCCCN2[C@H](CO)[C@@H](c3ccc(-c4cccnc4)cc3)[C@@H]2C1 returned IDE exosite inh 1.8.
COc1ccc2c3c(n(C)c2c1)[C@@H](CO)N(C(=O)Cc1ccccc1)CC31CN(C)C1 was read as IDE exosite inh 1.
`COc1ccc(NC(=O)N(C)C[C@@H]2OCCCC[C@@H](C)Oc3ccc(NC(=O)c4ccncc4)cc3C(=O)N([C@H](C)CO)C[C@H]2C)cc1` gave IDE exosite inh 0.64.
For Cn1cnc(S(=O)(=O)N[C@@H]2CC[C@H](CC(=O)NCC3CCCCC3)O[C@@H]2CO)c1 the results were IDE exosite inh 0.99.
